Sampled rows, rich in hits. Any-hit rate of the full collection: about 21%.
DRD3 agonist: qHTS of D3 Dopamine Receptor Agonist: qHTS. D3R DiscoveRx beta-arrestin cells, luminescence, 90 min. max activation, %. 410,000 tested, 0.58% active; in the data active = max activation above about 30%; note: 0% is about no effect
Target sequence (P35462 whole entry, looked up): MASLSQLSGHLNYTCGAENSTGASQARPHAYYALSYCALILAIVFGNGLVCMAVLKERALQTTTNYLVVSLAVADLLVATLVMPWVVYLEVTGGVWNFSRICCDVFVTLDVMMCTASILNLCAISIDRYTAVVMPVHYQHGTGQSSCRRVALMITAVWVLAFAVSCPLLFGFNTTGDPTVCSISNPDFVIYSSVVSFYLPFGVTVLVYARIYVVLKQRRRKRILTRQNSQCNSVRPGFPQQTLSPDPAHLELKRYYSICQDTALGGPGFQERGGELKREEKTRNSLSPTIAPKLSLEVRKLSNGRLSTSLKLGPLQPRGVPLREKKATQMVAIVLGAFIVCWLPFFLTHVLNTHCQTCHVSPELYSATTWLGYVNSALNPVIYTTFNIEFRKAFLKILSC
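Agonist mode: compounds and dopamine controls were applied to plated cells for 90 min at 37 degrees C after an overnight attachment at 1500 cells/well. Luminescent read-out followed 30 - 60 minutes at room temperature with DiscoveRx detection reagent.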
IL-1B inflam inh: qHTS for Inhibitors of Inflammasome Signaling: IL-1-beta AlphaLISA Primary Screen; activity change, % at 57.5 µM; THP-1 LPS/ATP IL-1B secretion, AlphaLISA, 16 h; stronger effect = lower value; 360,000 tested, 4.7% active; in the data active = activity change below about -50%; inconclusive = mostly about -30% to -49%; note: % is set by controls: 0 for no effect and ±100 for the full control effect
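Secreted IL-1B measured by AlphaLISA bead assay after 16 h compound exposure of THP-1 cells; compounds (final up to 57.5 uM) added 1 h before LPS (250 ng/mL) and ATP (1.25 mM) stimulation; lower signal means less secretion.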
D3 antag: qHTS of D3 Dopamine Receptor Antagonist: qHTS; AID 652054, 2013; D(3) dopamine receptor (Homo sapiens), P35462; D3R cells, DiscoveRx beta-arrestin luminescence, antagonist mode; stronger effect = lower value; 360,000 tested, 2.5% active; max response, negative = inhibition, %; in the data active = max response below about -50%; inconclusive = no clear call, values can overlap the other calls; note: % is set by controls: 0 for no effect and ±100 for the full control effect
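Cells plated overnight at 1500 cells/well, then exposed to library compounds with dopamine controls for 90 minutes at 37 degrees C. DiscoveRx reagent added for 30–60 minutes at room temperature; luminescence read, quantitative HTS format.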
DT40 TDP1 no CPT: qHTS for Inhibitors of human tyrosyl-DNA phosphodiesterase 1 (TDP1): qHTS in cells in absence of CPT. DT40 Tdp1-/- hTDP1 cells, no CPT, ATP luminescence, 48 h. Potency, µM (highest dose often 46.2 µM), for inactives: at the top dose activity change, negative = growth inhibition, hits mostly inhibitors. 420,000 tested, 15% active; note: potency is the fitted concentration of half-maximal effect; % is set by controls: 0 for no effect and ±100 for the full control effect; nearly all actives have a fitted effect of over 55% in size
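No-CPT arm: Tdp1-/-;hTDP1 DT40 cells (400/well) plus compounds, incubated ≥48 hr at 37 °C. Readout CellTiter-Glo luminescence.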
ClpP mod: qHTS Assay for Activators of ClpP; purified B. subtilis ClpP, FRET peptide cleavage, 20 min; Potency, µM (doses to about 57.5 µM), inactives show at the highest dose activity change, negative = active; 340,000 tested, 1.9% active; AID 651965, 2013; active = well fitted falling curve with a large enough effect; inconclusive = small, poorly fitted or top-dose-only effect; inactive = no such curve, though single readings can be large or run the other way; note: potency is the fitted concentration of half-maximal effect; the source files actives as falling curves though it sought activators and does not explain the sign; nearly all actives have a fitted effect of over 65% in size
Target sequence (P80244 whole entry, looked up): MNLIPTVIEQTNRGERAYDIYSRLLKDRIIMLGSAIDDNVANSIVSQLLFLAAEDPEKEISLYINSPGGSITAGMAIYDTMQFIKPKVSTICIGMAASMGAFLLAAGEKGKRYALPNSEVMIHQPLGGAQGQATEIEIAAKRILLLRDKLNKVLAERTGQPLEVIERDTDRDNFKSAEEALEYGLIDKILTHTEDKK
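Buffer: 100 mM Tris/HCl pH8, 100 mM KCl, 0.05% low protease BSA, 2.5% glycerol, 0.01% Tween-20. ClpP 10 microg/mL final; 20 min RT; delta FRET normalized to ADEP and DMSO controls.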
TDP1 cell CPT: qHTS for Inhibitors of human tyrosyl-DNA phosphodiesterase 1 (TDP1): qHTS in cells in presence of CPT. chicken DT40 Tdp1-/-;hTDP1 cells + 20 nM CPT, ATP luminescence, 48 h. Potency, µM (series often up to 46.2 µM), without a hit: top-dose activity change, negative = growth inhibition, usual class: inhibitors. 420,000 tested, 12% active. AID 686979, 2013; note: potency is the fitted concentration of half-maximal effect; % is set by controls: 0 for no effect and ±100 for the full control effect; nearly all actives have a fitted effect of over 55% in size
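Chicken DT40 Tdp1-/- cells stably complemented with human TDP1 were seeded at 400 cells/well in medium containing 20 nM camptothecin, exposed to pin-transferred compounds, and grown at 37 °C for at least 48 hr. Viability was read as ATP luminescence.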
Active calls of the source: *; ! = not active in a repeat. Unless noted, calls come from the whole dose curve; as a rule, active = well fitted inhibition curve with a large enough effect; inconclusive = small, poorly fitted or top-dose-only effect; inactive = flat fitted curve, though single readings scatter.

Results for Clc1cccc(-c2sc(Nc3ccccc3)n[n+]2-c2ccccc2)c1Cl ?
DRD3 agonist: -4.2; IL-1B inflam inh: -0.4; D3 antag: -21.9; DT40 TDP1 no CPT: 18.4µM*; ClpP mod: 1.9%; TDP1 cell CPT: inconclusive

How did CSc1cccc(CN2CCC(CCC(=O)NC3CC3)CC2)c1 do in these assays?
DRD3 agonist: -5.8; IL-1B inflam inh: -1.2; D3 antag: inconclusive; DT40 TDP1 no CPT: -19.0%; ClpP mod: -3.0%; TDP1 cell CPT: -9.0%

What do the screens show for `O=C(Cc1ccccc1)c1c[nH]c(C(=O)NC2CCCC2)c1`?
DRD3 agonist: -10.0; IL-1B inflam inh: -19.1; D3 antag: 3.5; DT40 TDP1 no CPT: -12.8%; TDP1 cell CPT: -19.1%

What do the screens show for `C#CCOCCOCCOCCNc1nc(N2CCN(C(=O)[C@H](CCC(=O)O)n3cc([C@@H](N)[C@H](C)CC)nn3)CC2)nc(N2CCN(C(=O)[C@H](CCC(=O)O)n3cc([C@@H](N)CCSC)nn3)CC2)n1`?
DRD3 agonist: -9.9; IL-1B inflam inh: 14.4; D3 antag: -15.6; DT40 TDP1 no CPT: 1.1%; ClpP mod: -1.3%; TDP1 cell CPT: -6.7%

How did CCOC(=O)c1c(C)[nH]c(C(=O)COC(=O)C2(C)CC2(Cl)Cl)c1C (stereo not given) do in these assays?
DRD3 agonist: 45.3*; IL-1B inflam inh: inconclusive; D3 antag: 54.2; DT40 TDP1 no CPT: 5.2%; ClpP mod: -1.9%; TDP1 cell CPT: -8.4%

How did CC(=O)N1CCCc2ccc(NS(=O)(=O)c3cccc(Cl)c3)cc21 do in these assays?
DRD3 agonist: 5.9; DT40 TDP1 no CPT: -27.9%; ClpP mod: -5.5%; TDP1 cell CPT: -0.9%

How did COc1ccc(Br)c2c1-c1nc(NC(=O)c3cccc(C)c3)sc1C2 do in these assays?
DRD3 agonist: -4.6; DT40 TDP1 no CPT: 23.1µM*; ClpP mod: -5.3%; TDP1 cell CPT: inconclusive

How did CCOc1ccc(-c2oc3cc(Cl)ccc3c(=O)c2O)cc1OC do in these assays?
DRD3 agonist: -1.5; ClpP mod: -8.6%

What do the screens show for `CCN(CC)C(=O)c1ccc2c(c1)N(Cc1ccccc1F)C(=O)c1ccccc1S2=O` (stereo not given)?
DRD3 agonist: -0.5; DT40 TDP1 no CPT: -15.3%; ClpP mod: 0.4%; TDP1 cell CPT: -21.7%

What do the screens show for `COc1cc(OC)cc(C(=O)Nc2cccc3cccnc23)c1`?
DRD3 agonist: 10.4; IL-1B inflam inh: inconclusive; D3 antag: 17.8; DT40 TDP1 no CPT: inconclusive; ClpP mod: 0.5%; TDP1 cell CPT: inconclusive

What do the screens show for `COc1ccc(C(Nc2ccc(S(=O)(=O)NCC3CCCO3)cc2)C(=O)NC(C)(C)C)cc1OC` (stereo not given)?
DRD3 agonist: 1.1; IL-1B inflam inh: -13.2; D3 antag: 0.3; DT40 TDP1 no CPT: 5.8%; TDP1 cell CPT: -1.3%

Results for CC(C)NC(=S)NN=C1c2ccccc2-c2ccccc21 ?
DRD3 agonist: -8.2; IL-1B inflam inh: 1.4; D3 antag: -20.2; DT40 TDP1 no CPT: 7.31µM*; TDP1 cell CPT: 23.1µM*

How did O=C(Nc1ccccc1)c1nc[nH]c1C(=O)NCCCNC(=O)c1[nH]cnc1C(=O)Nc1ccccc1 do in these assays?
DRD3 agonist: 23.9; IL-1B inflam inh: 13.9; D3 antag: 126.2; DT40 TDP1 no CPT: 14.6µM*; ClpP mod: -9.6%; TDP1 cell CPT: inconclusive

How did O=C(c1cc2ccccc2oc1=O)N(c1ccccc1)C1C=CS(=O)(=O)C1 (stereo not given) do in these assays?
DRD3 agonist: 4.5; IL-1B inflam inh: -53.7*; D3 antag: -4.1; DT40 TDP1 no CPT: -18.6%; ClpP mod: inconclusive; TDP1 cell CPT: -3.8%

How did Cc1oc(-c2ccccc2)nc1Cn1cccc1C1=NC(c2ccccc2)CO1 (stereo not given) do in these assays?
DRD3 agonist: 0.8; IL-1B inflam inh: -10.2; D3 antag: -7.4; DT40 TDP1 no CPT: 23.1µM*; ClpP mod: inconclusive; TDP1 cell CPT: inconclusive

Results for COc1ccc(CN2C(=O)C(CC(=O)NCCc3ccccn3)CC(C(=O)N(C)C)=C2C)cc1 (stereo not given) ?
DRD3 agonist: -0.3; IL-1B inflam inh: 3.4; D3 antag: -26.9; DT40 TDP1 no CPT: -18.0%; ClpP mod: -3.3%; TDP1 cell CPT: 24.7%

Results for CN1CCC2(CC1)N=C(c1ccc(F)cc1)C(=S)N2C(=O)c1ccccc1 ?
DRD3 agonist: 1.6; IL-1B inflam inh: 0.0; D3 antag: 7.1; DT40 TDP1 no CPT: 11.6µM*; ClpP mod: 1.0%; TDP1 cell CPT: 7.31µM*

How did CCOc1ccccc1N(CC(=O)NCCSc1ccccn1)S(=O)(=O)c1ccc(C)cc1 do in these assays?
DRD3 agonist: 25.5; IL-1B inflam inh: -27.5; D3 antag: 19.9; DT40 TDP1 no CPT: 20.6µM*; TDP1 cell CPT: inconclusive

What do the screens show for `COCCNC(=O)c1cc(-c2cccnc2)nc2ccc(Br)cc12`?
DRD3 agonist: -5.5; IL-1B inflam inh: inconclusive; D3 antag: -1.8; DT40 TDP1 no CPT: inconclusive; ClpP mod: -8.4%; TDP1 cell CPT: inconclusive

How did CCc1ccc(/C=C/C(=O)c2ccc(N3CCOCC3)cc2)cc1 do in these assays?
DRD3 agonist: -7.9; IL-1B inflam inh: -89.0*; D3 antag: 17.6; DT40 TDP1 no CPT: inconclusive; ClpP mod: 0.7%; TDP1 cell CPT: inconclusive

Results for Cc1cc(NC(=O)CN2CCC(O)CC2)nc2c1c(=O)oc1ccccc12 ?
DRD3 agonist: 0.4; DT40 TDP1 no CPT: inconclusive; ClpP mod: -9.9%; TDP1 cell CPT: inconclusive

Results for O=C(OCc1nnc(-c2ccc([N+](=O)[O-])cc2)o1)C1CCN(C(=O)c2ccc(F)cc2)CC1 ?
DRD3 agonist: 2.8; IL-1B inflam inh: 0.7; D3 antag: 5.2; DT40 TDP1 no CPT: -1.4%; ClpP mod: -1.1%; TDP1 cell CPT: -26.7%
